The sequences below were run on VDR:RXRa (NR concentration 270 nM, RXRa partner concentration 90 nM) (assay: PBM binding z-score (relative to random genomic background probes); higher = stronger binding; sequences stand for … in GC…GCGATTGACAGCGTAGAATGAAGG).
Method: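 Protein-binding microarray (Agilent 4x180K custom design, double-stranded 60-nt probes: 5' GC cap, 34-nt variable region, 24-nt constant primer region; full probe sequence given). Purified or IVT nuclear receptor:RXRα heterodimers (3:1 NR:RXRα, mostly 270:90 nM) or homodimers were incubated for 1 h in PBS with 2% milk and no ligand, then detected with Alexa488 antibodies. Fluorescence from o1-orientation probes (~5 replicates averaged) was converted to z-scores against 500 random hg19 background probes. Variable regions are seed direct-repeat (DR0–DR5) sites, all their single-nucleotide variants and half-site ablations.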
AAAACAGGGTCATCGTAGGCCAGAGTACGCACAG showed a PBM binding z-score of 5.38.
Work on TGTCAAAGGTCAAAGGTAACGTAAGTATCCACAC yielded a PBM binding z-score of 6.2.
Work on CGTCCAAGGTCATTGGAGGTCAGTGAAGACAGAT yielded a PBM binding z-score of 7.03.
CGTCAAAGTCCAAGGTAACGTAACAGAAAGCAGC gave a PBM binding z-score of -0.137.
With ATCGAAAGGTCCACGAGGTGAGTATACACCGTTT the PBM binding z-score was 1.22.
TCTGCTAGGTCAACGATGGTCAGTTAATCTGCTA gave a PBM binding z-score of 1.62.
For CGTCCAAGGTCGAAGGTCAGTGAAGAGATGACGG, the PBM binding z-score was 3.23.
Sequence AACGAAAGGTCGAAGGTGAGTATACCCACCCGAA has a PBM binding z-score of 2.9.
With CAAAATAGGTCACAGAGGTCAAAGTCCGTGCGTA the PBM binding z-score was 8.21.
TAGCCTAGGTCATGCGGGACAGTATAGTGTCGGC was tested, and the PBM binding z-score was 3.48.
TCTTGTAGATCAACAGGAGGTTAATAAAGATCGA showed a PBM binding z-score of 0.648.
In the case of ATCAAAAGGTCGAGGTGAGTATAGAGAAAGGGAA, the PBM binding z-score is reported as 3.29.
Work on TAGCCTAGGGCATTCAGGGGCCAGTATAGAAAGC yielded a PBM binding z-score of -0.213.
With TCTTGTAGATCAATAGAAGTTAAGAAAGTGCGCT the PBM binding z-score was 0.744.
In the case of CGCACTAGGTCATCCAGGACAGTGAATACATTGA, the PBM binding z-score is reported as 4.38.
Sequence CCTACTCGGCCAAAAAGGTCATTGATGCCGATAA has a PBM binding z-score of 4.9.
Work on ACTCGGAGGACAAAGGTCAGGGCTACGCCAGTGA yielded a PBM binding z-score of 3.43.
ATATGTAGTTTATCGGGTCATTCAGTTTGCGCAT was tested, and the PBM binding z-score was 5.19.
With ATCGAAAGGTCGACCAGGTGAGTATACACCGTTT the PBM binding z-score was 3.73.
Work on CCTACTGGGCCATTCAGAGGGCATTGATCATATG yielded a PBM binding z-score of 0.0939.
TGTCAATGTTCAAAGGTAACGTAAGTATCCACAC was tested, and the PBM binding z-score was 0.373.
With TACCCTAGGTCATTGGGCCAGTATAGTACGCATC the PBM binding z-score was 2.73.
Work on CGTCCAAGGTCACAGAGGTCAGTGAATGCCGAGT yielded a PBM binding z-score of 7.74.
For TTACCAAGGTGAACGGTCGTTGATGCACGCCTTG, the PBM binding z-score was 0.0102.
For TACCCTAGGTCATGGGCCAGTATACCACGCGAAC, the PBM binding z-score was 2.67.
Sequence CGAACAAGGTCATCCAGGACAGTGAATACATTGA has a PBM binding z-score of 6.39.
In the case of CCGAGGAGGTTACGAGGGGGCATTCAGTGCGAAT, the PBM binding z-score is reported as 6.29.
Sequence GCTAGTTGGTCAGTAAAATGTCACACACCGGTCG has a PBM binding z-score of -0.0389.
With ATCTCTAGGTTAAGATAGTTCAGTGAATGCAAAT the PBM binding z-score was 2.26.
TCTCGGAGGACACTAAAGGTCAGAGCTCGACATC was tested, and the PBM binding z-score was 3.2.
Sequence CCTAGCAGGCCAATCTAGGTCACTCAAGGCTTGA has a PBM binding z-score of 0.635.
CGAACTAGGTCATTGACAGGACAATGAATAGTAA showed a PBM binding z-score of 2.62.
In the case of TGTCAACGTTCAAAGGTAACGTAAGTATCCACAC, the PBM binding z-score is reported as 0.617.
Sequence TAGCCTAGTTCATTCAGGGGCCAGTATAGAAAGC has a PBM binding z-score of 2.
Work on CAAACTAGGTCACAAAAGGTCAAAGTCGAATGAC yielded a PBM binding z-score of 6.51.
CGTCCAAGGTCAGCGGGTCAGTGAAAGCGACGTG gave a PBM binding z-score of 4.57.
CCAACTAGGTCAAAGGACAGTGAAAGGCGACGTA was tested, and the PBM binding z-score was 1.45.
With CCTACTGGACCAAGGTCATTGATCAGTCAAAGCA the PBM binding z-score was 3.44.
GGAACGAGGTCAAGTTGATAGCAGAGTTTGATGG showed a PBM binding z-score of 5.84.
Work on ATCGAAAGGTCGAAGGTGAGCATACCCACCCGAA yielded a PBM binding z-score of 2.63.

— the supplement of paper PMC6555819
